This excerpt belongs to a sample that is enriched for hits.
CHX counter = Cycloheximide Counterscreen for Small Molecule Inhibitors of Shiga Toxin. cell reporter, cycloheximide protein synthesis inhibition counterscreen. max response, %. 300,000 compounds, 12% hits. AID 2314, 2010; in the data active = max response mostly above about 13%, no sharp cut-off; inactive = mostly below about 14%; note: read at 38.3 µM for the half of the compounds with a filed dose
AmpC inh no detg = qHTS Inhibitors of AmpC Beta-Lactamase (assay without detergent); AID 485341, 2010; P00811; AmpC nitrocefin hydrolysis, absorbance 480 nm, 0.0001% Triton; Potency, µM (series often up to 57.1 µM), most hits filed as inhibitors; 330,000 compounds, 0.52% hits; note: nearly all actives have a fitted effect of over 20% in size
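20 mM phosphate pH 7.0 + 0.01% (detergent screen) or 0.0001% Triton X-100; 5.3 nM AmpC reagent; cpd preinc 15 min RT; nitrocefin (800 uM stock) to start; A480 q20 s × 4 min; Activity was normalised to no-enzyme and no-compound control wells.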
Shiga toxin inh = A qHTS for Small Molecule Inhibitors of Shiga Toxin. inhibition, % at 38.7 µM. AID 2315, 2010. Vero cells, Shiga toxin protein synthesis inhibition reporter. 290,000 compounds, 9.2% hits; in the data active = inhibition mostly above about 28%, no sharp cut-off; inactive = mostly below about 43%
NS1 inh = qHTS Assay for Inhibitors of Influenza NS1 Protein Function | Potency, µM (top dose mostly 46.1 µM) | 270,000 compounds, 0.4% hits | AID 2326, 2010; calls by dose curve; note: actives are rising curves; nearly all actives have a fitted effect of over 50% in size
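Growth recovery, yeast-based: influenza A NS1 expressed in S. cerevisiae causes slow growth, and suppressors are detected by OD600. The parent strain without NS1 is used as positive control.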
AmpC inh detg = qHTS Inhibitors of AmpC Beta-Lactamase (assay with detergent). P00811. AmpC hydrolysis of nitrocefin, absorbance 480 nm, 0.01% Triton. Potency, µM (series often up to 114 µM), usual class: inhibitors. 370,000 compounds, 0.041% hits. AID 485294, 2010; note: nearly all actives have a fitted effect of over 25% in size
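20 mM phosphate pH 7.0 + 0.01% (detergent screen) or 0.0001% Triton X-100; 5.3 nM AmpC reagent; cpd preinc 15 min RT; nitrocefin (800 uM stock) to start; A480 q20 s × 4 min; Activity was normalised to no-enzyme and no-compound control wells.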
Numbers stand for hits; - = inactive; ? = inconclusive; . = no result given. Unless noted, calls come from the whole dose curve; as a rule, active = well fitted curve in the direction sought with a large enough effect; inconclusive = small, poorly fitted or top-dose-only effect, or another doubt; inactive = no such curve, though single readings can be large; an effect the other way counts as inactive or inconclusive.

SMILES | CHX counter | AmpC inh no detg | Shiga toxin inh | NS1 inh | AmpC inh detg
N#C/C(=C\c1ccc(OCc2ccc(Cl)cc2Cl)cc1)c1nc2ccccc2[nH]1 | . | . | . | . | -
Cc1ccc(OCCCCn2ccnc2)c(Cl)c1 | 27.1 | - | 39.8 | - | ?
O=C(NCc1ccc2c(c1)OCO2)Nc1ccc2ccccc2c1 | - | - | - | - | -
Cc1c(C(=O)N2CCCCC2)oc2ccc(Br)cc12 | . | - | . | . | ?
CCOC(=O)c1ccc(NC(=O)c2cc(C)nc3ccccc23)cc1 | - | - | . | ? | -
O=C(COC(=O)c1ccccc1NCCO)NCCC1=CCCCC1 | . | - | . | . | -
